Most compounds without a hit are left out; they make up all but 7.4% or so of the library.
3T3 cytotox = cytotoxic compounds in NIH 3T3 cells; Potency, µM (titrated, usually from 96.7 µM), for inactives: at the highest dose activity change, negative = cytotoxicity, hits mostly inhibitors; actives 4.3% (n = 94,000); NIH 3T3 viability, CellTiter-Glo ATP luminescence, 48-72 h; also: nearly all actives have a fitted effect of over 55% in size
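Viability of NIH 3T3 cells after 48 or 72 hr compound treatment at 37 °C was assessed by CellTiter-Glo, with luminescence imaged following a 10 min room-temperature step.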
FLuc inh = Photinus pyralis luciferase inhibition; Potency, µM (series often up to 115 µM), usual class: inhibitors; purified P. pyralis luciferase, luminescence, biochemical; actives 2.5% (n = 76,000); also: nearly all actives have a fitted effect of over 65% in size
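Purified P. pyralis luciferase (10nM final) in 50mM Tris acetate pH 7.5, 10mM Mg acetate, 0.01% Tween-20, 0.05% BSA with 10uM D-luciferin and 10uM ATP. Compounds titrated qHTS. Luminescence imaged on CCD.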
SNCA viab count = counter-screen for SNCA expression inhibitors: cell viability | HEK-293-SNCA-luc viability, GF-AFC fluorescence, 24 h | Potency, µM (series often up to 57.1 µM), for inactives: top-dose activity change, negative = cytotoxicity, hits mostly cytotoxic | actives 0.12% (n = 150,000);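 also: 0% = DMSO-treated cells and -100% = medium-only wells without cells; nearly all actives have a fitted effect of over 30% in size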
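HEK-293-SNCA-luc cells (1500/well) plated 24 h, then exposed 24 h to a dilution series; GF-AFC added 30 min at 37C, fluorescence 405/540 nm; normalised to medium-only and DMSO wells, Hill fit.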
hNpr1 antagonist = human Npr1 receptor antagonism; P16066; AID 1347048; Potency, µM (titrated, usually from 46.3 µM), without a hit: at the top dose activity change, negative = inhibition, hits mostly inhibitors; HEK293 hNpr1 GloSensor cGMP, ANP-stimulated luminescence; actives 1.6% (n = 76,000); calls by dose curve; also: nearly all actives have a fitted effect of over 60% in size
Target sequence (P16066 whole entry, looked up): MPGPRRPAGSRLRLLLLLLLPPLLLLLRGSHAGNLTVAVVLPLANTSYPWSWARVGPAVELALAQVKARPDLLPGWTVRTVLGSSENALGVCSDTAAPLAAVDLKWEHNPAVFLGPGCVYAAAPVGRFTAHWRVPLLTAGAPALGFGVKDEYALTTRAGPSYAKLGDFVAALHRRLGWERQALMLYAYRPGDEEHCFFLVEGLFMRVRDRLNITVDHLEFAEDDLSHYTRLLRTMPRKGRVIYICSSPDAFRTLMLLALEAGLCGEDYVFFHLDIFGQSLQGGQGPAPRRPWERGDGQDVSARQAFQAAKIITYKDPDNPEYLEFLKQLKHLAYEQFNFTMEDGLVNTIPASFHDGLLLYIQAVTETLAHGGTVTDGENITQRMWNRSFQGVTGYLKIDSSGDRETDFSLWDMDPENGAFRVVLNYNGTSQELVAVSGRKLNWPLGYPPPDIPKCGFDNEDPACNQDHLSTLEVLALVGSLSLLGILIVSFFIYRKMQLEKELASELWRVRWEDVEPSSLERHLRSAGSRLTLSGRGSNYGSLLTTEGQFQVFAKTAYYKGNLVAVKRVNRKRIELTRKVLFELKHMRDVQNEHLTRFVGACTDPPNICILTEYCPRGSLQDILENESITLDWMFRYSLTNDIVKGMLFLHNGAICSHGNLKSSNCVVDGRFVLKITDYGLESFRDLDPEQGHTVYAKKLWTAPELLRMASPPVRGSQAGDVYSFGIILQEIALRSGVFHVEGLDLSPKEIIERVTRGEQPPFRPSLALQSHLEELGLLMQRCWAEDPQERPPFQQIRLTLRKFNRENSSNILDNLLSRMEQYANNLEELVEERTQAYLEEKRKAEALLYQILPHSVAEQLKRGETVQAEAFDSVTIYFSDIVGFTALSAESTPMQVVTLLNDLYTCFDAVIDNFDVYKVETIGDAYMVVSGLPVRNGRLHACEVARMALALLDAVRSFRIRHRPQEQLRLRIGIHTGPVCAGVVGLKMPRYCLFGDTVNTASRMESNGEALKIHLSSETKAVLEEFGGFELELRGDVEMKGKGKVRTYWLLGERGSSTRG
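Compound pre-incubated 30 min at room temperature on GloSensor-loaded HEK293 cells stably carrying hNpr1 and the pGS-40F cGMP biosensor. Stimulation uses hNppA at 0.1 nM final; luminescence is taken at baseline and 20 min post-agonist.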
HEK cytotox = cytotoxic compounds in HEK 293 cells | HEK 293 viability, ATP luminescence (CellTiter-Glo), 48-72 h | Potency, µM (series often up to 115 µM), without a hit: at the highest dose activity change, negative = cytotoxicity, actives largely listed as inhibitors | actives 6.6% (n = 94,000) | AID 1345083; also: nearly all actives have a fitted effect of over 60% in size
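Viability of HEK 293 cells, plated at 250 cells/well, was judged by cellular ATP after compound treatment for 48 or 72 hr. Luminescence was imaged 10 min after CellTiter-Glo addition at room temperature.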
SNCA expr inh = inhibitors of alpha-synuclein (SNCA) gene expression; actives 0.17% (n = 140,000); Potency, µM (doses to about 57.2 µM), without a hit: at the top dose activity change, negative = inhibition, actives largely listed as inhibitors; HEK-293 SNCA-luciferase knock-in, luminescence, 24 h; AID 1671194;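 also: plate controls were DMSO cells for no effect and cell-free wells for full effect; nearly all actives have a fitted effect of over 45% in size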
Starred values were filed as active, the others as inactive; i = inactive; u = inconclusive; x = not tested or not shown; [ ] = dose if it differs, or a comment. Unless noted, calls follow the shape of the dose curve; as a rule, active = well fitted curve in the direction sought with a large enough effect; inconclusive = small, poorly fitted or top-dose-only effect, or another doubt; inactive = no such curve, though single readings can be large; an effect the other way counts as inactive or inconclusive. Unless noted, % is scaled to controls: 0 for no effect and ±100 for the full control effect; potency is read from the fitted curve at half-maximal effect.

SMILES	3T3 cytotox	FLuc inh	SNCA viab count	hNpr1 antagonist	HEK cytotox	SNCA expr inh
CC1=C[C@@H](CNC(=O)COCC(=O)O)[C@H](C(C)C)C[C@H]1Cc1nc2ccccc2n1C	-28.6%[174 µM]	i	2.6%[87.6 µM]	-16.1%[70.6 µM]	-5.6%[172 µM]	4.0%[87.6 µM]
COc1cccc(-c2cc3c(=O)n(CCNC(=O)COc4ccccc4)ccn3n2)c1	-20.2%	25.1µM*	-7.2%	-23.0%	-23.3%	53.5%
Cc1ccc(C(=O)NC2CCN(c3ccc4nnc(C5CC5)n4n3)C2)cc1 (stereo unspecified)	2.5%	x	x	x	i	x
Cc1cc(Cl)ccc1-c1cccc(CN)c1	31.6µM*	x	u	x	39.8µM*	-16.6%[87.6 µM]
COCCN1C(=O)CCc2cc(NC(=O)c3ccc4c(c3)OCO4)ccc21	-7.3%	39.8µM*	-3.5%	2.2%	u	37.9%
CCOC(=O)C(Cc1cccc(N2CCC(N(c3ccccc3)c3ccccc3)CC2)c1F)OC (stereo unspecified)	-18.3%	x	x	x	u	x
COc1ccc(C=CC(=O)Nc2ccccc2C(=O)O)cc1OC	x	x	-6.5%	x	x	1.52µM*
Cc1ccc(C)c(-n2nc(-c3c(C)nc4scc(CC(=O)NCc5ccco5)n4c3=O)cc2C)c1	u	i	8.91µM*	-18.5%	35.5µM*	u
COc1cccc(-c2cc3c(=O)n(CCNC(=O)Cc4cccc(F)c4)ccn3n2)c1	u	11.2µM*	-1.0%	-2.5%	u	1.0%
COc1ccc(N2Cc3c(NCC4CCCCC4)ncnc3N(C)CC2=O)cc1	u	i	-3.2%	-0.5%	u	-13.8%
COc1ccc(CNC(=O)CC2CCCCN(C)C2=O)cc1 (stereo unspecified)	-20.1%	x	-12.7%	x	-7.4%	-17.1%
CC(C)(C)C(=O)N1CCC2(CC1)CCN(Cc1cccs1)c1ccccc1O2	u	i	-15.0%	-26.9%	35.5µM*	23.6%
NC(=O)C1CCCc2c1[nH]c1ccc(Cl)cc21 (stereo unspecified)	x	x	u	x	x	8.57µM*
COc1ccccc1-c1cccc(CN2CCCC(C(=O)NCc3cccc(F)c3)C2)c1 (stereo unspecified)	u	x	-14.4%	x	12.6µM*	u
O[C@@H]1C[C@@H](c2nc(-c3ccc(OC(F)(F)F)cc3)no2)N(C2CCOCC2)C1	u	39.8µM*	5.6%[87.6 µM]	-9.6%[70.6 µM]	u	147.9%[87.6 µM]
O=C(Nc1cccc(Cl)c1)C1CCN(C(=O)c2ncn3c2COC(c2ccc(F)cc2)C3)CC1 (stereo unspecified)	-10.0%	u	-22.7%	u	u	9.1%
CNC(=O)c1cc(C2CC2)nc2onc(C3CCCN3C(=O)Nc3ccc(C)c(F)c3)c12 (stereo unspecified)	-13.6%	x	x	x	-5.7%	x
CN1c2cc(C(=O)Nc3cccc(Cl)c3)ccc2C(=O)N2CCCCC21 (stereo unspecified)	u	14.1µM*	-3.0%[12.5 µM]	-11.7%	u	173.8%
Cc1cccc(OCCc2noc(C3CCCN3C(=O)c3n[nH]c(=O)c4ccccc34)n2)c1 (stereo unspecified)	u	i	-5.2%	-1.6%	39.8µM*	-9.4%
CC(C)(Oc1nn(Cc2cccc(Cl)c2)c2ccccc12)C(=O)NC1CCC(O)CC1 (stereo unspecified)	u	i	0.6%	-25.6%	u	u
COc1ccc(OC)c(C(O)Cn2ccn3nc(-c4ccc(C(C)C)cc4)cc3c2=O)c1 (stereo unspecified)	-9.3%	u	-28.6%	u	31.6µM*	-24.5%
CNC(=O)c1cc(C)nc2onc(C3CCN(C(=O)c4ccc(Cl)nc4)C3)c12 (stereo unspecified)	-20.7%	x	x	x	-8.7%	x
C[S+](=O)([O-])c1ccc(-c2cc3c(ccn3Cc3ccncc3)c(N3CCOCC3)n2)cc1	6.31µM*	i	u	0.9%	-15.6%	-14.7%
COc1ccc(C(=O)Nc2ncc(-c3ccc(C(=O)O)cc3)s2)cc1	x	x	-36.1%	x	x	x
COc1ccc(-c2ccc(C(=O)NCCCc3ccccc3)cc2)nn1	u	x	x	x	-22.7%[172 µM]	x
SMILES	3T3 cytotox	FLuc inh	SNCA viab count	hNpr1 antagonist	HEK cytotox	SNCA expr inh
COc1ncccc1-c1ncc2c(n1)OCCN(Cc1ccccc1)C2=O	u	i	4.5%[87.6 µM]	-12.4%[70.6 µM]	-34.8%[172 µM]	22.6%[87.6 µM]
Cc1cc(Cl)ccc1-c1ccccc1CN	22.4µM*	x	-4.7%[87.6 µM]	x	u	-12.6%[87.6 µM]
CCc1ncc2c(N3CC4CCC(C3)N4CC(F)(F)F)nc3ccccc3n12	u	x	4.7%	x	39.8µM*	-0.2%
O=C(Nc1cccc(-c2ccc(N3CCOCC3)nn2)c1)Nc1ccccc1C(F)(F)F	u	2.24µM*	-7.0%	-23.0%	u	u
O=C(c1cc2ccccc2[nH]1)N1CCC2(C1)NC(=O)N(Cc1ccccc1)C2=O (stereo unspecified)	u	u	2.0%	u	u	20.1%
CC(=O)Nc1ccc(S(=O)(=O)N[C@H]2CO[C@H]3[C@@H]2OC[C@@H]3Nc2nccc(C(C)(C)C)n2)cc1	u	u	-8.2%	15.8µM*	u	-22.9%
O=C(NCCOc1ccccc1)c1nc2c(o1)CCN(Cc1cccc(F)c1)CC2	u	i	1.1%[87.6 µM]	u	u	7.9%[87.6 µM]
O=C(NCc1ccccn1)c1nc2sccn2c1-c1ccccc1	u	x	-7.6%[87.6 µM]	x	-23.3%[172 µM]	20.5%[87.6 µM]
CC1(C(=O)NCc2ccncc2)CCc2cnc(NCc3ccccc3)nc21 (stereo unspecified)	44.7µM*	i	-8.4%[87.6 µM]	4.9%[70.6 µM]	-28.4%[172 µM]	-23.0%[87.6 µM]
COC(=O)[C@@H]1Cc2c([nH]c3ccccc23)[C@@H]2C[C@@H](NC(C)C)C[C@@H](c3ccc(F)cc3)N12	28.2µM*	i	-14.4%	1.4%	28.2µM*	-7.2%
O=C1CC(c2ccccc2)N(Cc2cn[nH]c2-c2cccs2)CCCCCN1 (stereo unspecified)	u	i	-16.8%	-0.7%	79.4µM*	-7.2%
Cn1ccc(NC(=O)c2ccc3c(c2)NC(C)(COc2ccccc2)CO3)n1 (stereo unspecified)	u	u	-2.7%[87.6 µM]	u	100µM*	-16.3%[87.6 µM]
Cc1noc(C)c1[S+](=O)([O-])N1CCC(C(=O)N2CCC3(CC2)CC(=O)Nc2ccccc2O3)CC1	u	x	-13.0%	x	u	-0.9%
Cn1ncc2c(C(=O)NCc3ccc(F)cc3F)cc(-c3ccc(C(F)(F)F)cc3)nc21	-26.2%	x	x	x	-2.8%	x
O=C(NCCc1ccccc1F)c1nc2sccn2c1-c1ccccc1	u	x	-1.5%	x	u	2.4%
COc1ccc(-c2noc([C@@H]3C[C@H](NS(=O)(=O)c4ccccc4)CN3C)n2)cc1	u	i	-19.4%[87.6 µM]	-26.2%[70.6 µM]	89.1µM*	103.0%[87.6 µM]
